Laboratory results from PubChem BioAssay (NCI).
Compounds without any hit were thinned out: in the full panel of roughly 83,000, 20% have a hit.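 Cells were grown in 96-well plates and exposed to the test compound at a single concentration for 48 hours; results are reported as percent growth, with values below 10 considered active.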 Unmarked numbers belong to inactive results. Active and inactive are the calls of the source.

These compounds were tested on SF-295 CNS (assay: NCI-60 one-dose screen, 48 h (100 = growth as untreated, 0 = no growth, -100 = all killed)). Details: 10 µM unless noted.

Row | Structure (SMILES) | growth
1 | COc1cc(C2CC(C3C(=O)N(C)C(=O)N(C)C3=O)=NN2C=O)cc(OC)c1OC (stereo not given) | 98.1%
2 | C=C1CCC2C3(C)COC(c4ccccc4)OC3CCC2(C)C1C/C=C1/C(=O)OCC1OC(C)=O (stereo not given) | 100%
3 | Clc1ccc(C2=NN(c3ccc(Cl)cc3)C(c3cccc(Nc4ccnc5cc(Cl)ccc45)c3)C2)cc1 (stereo not given) | 88.6%
4 | CC(=O)N1N=C(c2ccc(Nc3nc(NCCO)nc(NCCO)n3)cc2)CC1c1ccc(Cl)cc1 (stereo not given) | 96.6%
5 | O=C(c1ccccc1)c1ccc(Oc2ccc([N+](=O)[O-])cc2[N+](=O)[O-])cc1 | 91.2%
6 | O=C(C(=O)N1CCOCC1)c1cn(CCCn2cc(C(=O)C(=O)N3CCOCC3)c3ccccc32)c2ccccc12 | 106%
7 | CC(C)CC1NC(=O)C(CCCN)NC(=O)C(C(C)C)NC(=O)C2CCCN2C(=O)C(Cc2ccccc2)NC(=O)C(CC(C)C)NC(=O)C(CCCN)NC(=O)C(C(C)C)NC(=O)C2CCCN2C(=O)C(Cc2ccccc2)NC1=O (stereo not given) | -77.4% (active)
8 | Cc1csc(C#Cc2cncc(O)c2)n1 | 121%
9 | COc1cc(/C=C/C(=O)C(C(=O)/C=C/c2ccc(OC(=O)CCNC34CC5CC(CC(C5)C3)C4)c(OC)c2)C(=O)CCNC23CC4CC(CC(C4)C2)C3)ccc1OC(=O)CCNC12CC3CC(CC(C3)C1)C2 (stereo not given) | 37.5%
10 | C/C=C(/C(=C/C)c1ccc(O)cc1)c1ccc(O)cc1 | 12%
11 | COc1cc(/C=C/C(=O)CC(=O)/C=C/c2ccc(OC(=O)CCNC34CC5CC(CC(C5)C3)C4)c(OC)c2)ccc1OC(=O)CCNC12CC3CC(CC(C3)C1)C2 | 51%
12 | Oc1c(Cl)cc(Cl)c(Cl)c1Cc1c(O)c(Cl)cc(Cl)c1Cl | -42.4% (active)
13 | COc1cc(C2CC(c3ccc(C)cc3)=NN2C=O)ccc1OCCN(C)C (stereo not given) | 97.4%
14 | NS(=O)(=O)c1cc(C2(O)NC(=O)c3ccccc32)ccc1Cl (stereo not given) | 103%
15 | CCn1cnc(C[C@H](NC(=O)[C@H](CCCCNC(=O)Nc2cc(C(F)(F)F)cc(C(F)(F)F)c2)NC(=O)Nc2cc(C(F)(F)F)cc(C(F)(F)F)c2)C(=O)OC)c1 | -97.4% [100 µM] (active)
16 | CS(=O)(=O)N1CCN(Cc2cc3nc(-c4cccc5[nH]ncc45)nc(N4CCOCC4)c3s2)CC1 (tested in a mixture with another compound) | 1.83% (active)
17 | CN(C)c1ccc(-c2nc3ncc(Br)cc3o2)cc1 | 109%
18 | COc1ccc(-c2cc(-c3nnc(SCC(=O)Nc4ccc(C(C)=O)cc4)n3-c3ccccc3)c3ccccc3n2)cc1OC | 98.7%
19 | Nc1nc(NC2CC2)c2ncn(C3C=CC(CO)C3)c2n1 (stereo not given) | 106%
20 | C[C@]12CCC(=O)C=C1CC[C@H]1[C@@H]3C[C@@H](O)[C@](O)(C(=O)CO)[C@@]3(C)C[C@H](O)[C@@]12F | 104%

Row | Structure (SMILES) | growth
21 | NS(=O)(=O)c1cc2c(cc1Cl)NC=NS2(=O)=O | 104%
22 | COc1cnc2c(c1)C(=O)c1c-2n(CCCn2ccnc2)c(=O)c2cc(F)ccc12 | -5.57% (active)
23 | NC(=O)c1cc(Br)cc(Br)c1NS(=O)(=O)c1ccccc1 | 98.2%
24 | CN(C)c1ccc(-n2nc3ccccc3n2)cc1 | 82.7%
25 | CC1CN(C2CCCCC2)C(=O)NC1=O (stereo not given) | 108%
26 | O=C1C=CC(=O)N1c1ccccc1N1C(=O)C=CC1=O | 125%
27 | Cc1n(Cc2ccc3ccccc3c2)c2ccccc2[n+]1Cc1ccc2ccccc2c1 | -37.6% (active)
28 | C[C@H]1O[C@@H](O[C@H]2[C@@H](O)C[C@H](O[C@H]3[C@@H](O)C[C@H](O[C@H]4CC[C@]5(C)C6C[C@@H](O)[C@]7(C)[C@@H](C8=CC(=O)OC8)CC[C@]7(O)C6CC[C@@H]5C4)O[C@@H]3C)O[C@@H]2C)C[C@H](O)[C@@H]1O (stereo not given in full) | -99.9% (active)
29 | O=C(CNc1ccc2c(c1)C(=O)c1ccccc1C2=O)Nc1ccc2c(c1)C(=O)c1ccccc1C2=O | -89.4% (active)
30 | Cc1sc2nc(N3CCCCC3)[nH]c(=O)c2c1C | 97%
31 | NC(=NCCCCCCN=C(N)/N=C(\N)Nc1ccc(Cl)cc1)/N=C(\N)Nc1ccc(Cl)cc1 | -9.13% (active)
32 | COc1cc(NC(=O)NCc2ccco2)ccc1-c1ccc(NC(=O)NCc2ccco2)cc1OC | 46.3%
33 | CSc1nc(Nc2ccc(S(=O)(=O)Nc3ccon3)cc2)c(C#N)c(-c2ccc(Cl)cc2)n1 | 113%
34 | COP(=O)(OC)C(c1ccc(O)cc1)(c1ccc(O)cc1)c1ccc(O)cc1 | 82.7%
35 | C=C1CCC2C(C)(COC(=O)CC)C(OC(=O)CC)CCC2(C)C1C/C=C1/C(=O)OCC1OC(=O)CC (stereo not given) | 56.7%
36 | Cc1cnc2nc(-c3ccc(N(C)C)cc3)cn2c1 | 106%
37 | Cc1ccc2nc3c(n2c1)C(=O)C(=O)c1ccccc1-3 | -71.1% (active)
38 | CC(C)=CCCC(C)c1ccc(C)c2c1OCN(CC1CCNCC1)C2 (stereo not given) | 98.7%
39 | CCOc1cc(/C=C/C(=O)C(C(=O)/C=C/c2ccc(OC(=O)CNc3nc4ccccc4[nH]3)c(OCC)c2)C(=O)CNc2nc3ccccc3[nH]2)ccc1OC(=O)CNc1nc2ccccc2[nH]1 | -20.4% (active)
40 | COc1ccc(C(=O)/C=C/c2cccc(Nc3ccnc4cc(Cl)ccc34)c2)cc1 | 30.6%
